Eight molecules from ChEMBL document CHEMBL1961873, “Compounds: GSK PKIS; Assays: Nanosyn kinase panel” (2012) can be followed below.

Assay [1] concerns the target T1, Serine/threonine-protein kinase D2 (Homo sapiens) (UniProt Q9BZL6).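 Note: mean value of PRKD2 inhibition, from the GSK PKIS screening panel.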
T1 sequence (whole entry): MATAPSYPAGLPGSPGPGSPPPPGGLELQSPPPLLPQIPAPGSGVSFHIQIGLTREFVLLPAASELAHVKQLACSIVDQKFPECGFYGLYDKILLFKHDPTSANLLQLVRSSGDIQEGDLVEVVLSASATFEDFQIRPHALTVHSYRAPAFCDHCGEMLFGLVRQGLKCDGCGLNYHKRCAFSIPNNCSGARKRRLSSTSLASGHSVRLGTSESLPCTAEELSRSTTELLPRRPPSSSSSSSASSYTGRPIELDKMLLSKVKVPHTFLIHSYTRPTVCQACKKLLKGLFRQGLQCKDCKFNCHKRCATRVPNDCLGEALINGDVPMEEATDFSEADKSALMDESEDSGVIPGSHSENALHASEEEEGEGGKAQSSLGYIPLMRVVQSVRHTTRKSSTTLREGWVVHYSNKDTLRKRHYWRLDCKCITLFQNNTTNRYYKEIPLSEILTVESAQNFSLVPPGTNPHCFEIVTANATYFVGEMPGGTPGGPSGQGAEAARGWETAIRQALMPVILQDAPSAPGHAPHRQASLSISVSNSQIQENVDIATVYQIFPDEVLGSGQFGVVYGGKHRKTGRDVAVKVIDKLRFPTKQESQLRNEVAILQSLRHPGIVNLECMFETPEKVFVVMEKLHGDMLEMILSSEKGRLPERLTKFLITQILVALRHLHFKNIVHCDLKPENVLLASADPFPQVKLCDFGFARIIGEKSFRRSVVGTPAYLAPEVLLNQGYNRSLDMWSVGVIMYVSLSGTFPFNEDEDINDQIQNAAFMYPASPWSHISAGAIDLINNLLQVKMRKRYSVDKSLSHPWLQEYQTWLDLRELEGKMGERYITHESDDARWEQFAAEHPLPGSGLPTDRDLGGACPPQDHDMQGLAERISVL
The settings on record: at 1 µM.

The target in assay [2] is T2, Serine/threonine-protein kinase D3 (Homo sapiens) (UniProt O94806).
T2 sequence (whole entry): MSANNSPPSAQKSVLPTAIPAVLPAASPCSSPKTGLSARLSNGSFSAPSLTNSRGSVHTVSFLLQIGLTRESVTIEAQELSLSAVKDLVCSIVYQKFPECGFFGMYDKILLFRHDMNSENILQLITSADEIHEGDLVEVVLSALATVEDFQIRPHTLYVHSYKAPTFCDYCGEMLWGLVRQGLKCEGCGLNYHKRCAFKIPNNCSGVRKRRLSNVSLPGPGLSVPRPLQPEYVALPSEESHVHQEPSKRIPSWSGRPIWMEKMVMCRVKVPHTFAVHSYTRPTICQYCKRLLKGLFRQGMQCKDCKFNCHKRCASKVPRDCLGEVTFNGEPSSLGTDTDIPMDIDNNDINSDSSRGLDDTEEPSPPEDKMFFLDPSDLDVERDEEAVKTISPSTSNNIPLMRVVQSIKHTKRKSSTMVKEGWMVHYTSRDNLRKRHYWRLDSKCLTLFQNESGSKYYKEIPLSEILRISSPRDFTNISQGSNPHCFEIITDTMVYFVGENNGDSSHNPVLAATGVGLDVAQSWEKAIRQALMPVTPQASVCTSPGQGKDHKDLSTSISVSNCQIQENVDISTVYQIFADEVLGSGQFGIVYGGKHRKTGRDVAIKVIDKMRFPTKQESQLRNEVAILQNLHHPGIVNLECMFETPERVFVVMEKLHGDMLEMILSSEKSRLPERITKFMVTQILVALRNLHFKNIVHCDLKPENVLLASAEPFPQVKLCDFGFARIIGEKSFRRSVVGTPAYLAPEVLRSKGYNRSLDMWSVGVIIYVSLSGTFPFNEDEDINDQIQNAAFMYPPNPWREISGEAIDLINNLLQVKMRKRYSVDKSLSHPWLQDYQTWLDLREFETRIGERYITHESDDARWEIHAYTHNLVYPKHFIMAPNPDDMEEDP
The settings on record: at 0.1 µM.

In assay [3] the target is T2, Serine/threonine-protein kinase D3 (Homo sapiens). The settings on record: at 1 µM.
Assay [4] has as its target T3, cGMP-dependent protein kinase 1 (Homo sapiens) (UniProt Q13976).
T3 sequence (whole entry): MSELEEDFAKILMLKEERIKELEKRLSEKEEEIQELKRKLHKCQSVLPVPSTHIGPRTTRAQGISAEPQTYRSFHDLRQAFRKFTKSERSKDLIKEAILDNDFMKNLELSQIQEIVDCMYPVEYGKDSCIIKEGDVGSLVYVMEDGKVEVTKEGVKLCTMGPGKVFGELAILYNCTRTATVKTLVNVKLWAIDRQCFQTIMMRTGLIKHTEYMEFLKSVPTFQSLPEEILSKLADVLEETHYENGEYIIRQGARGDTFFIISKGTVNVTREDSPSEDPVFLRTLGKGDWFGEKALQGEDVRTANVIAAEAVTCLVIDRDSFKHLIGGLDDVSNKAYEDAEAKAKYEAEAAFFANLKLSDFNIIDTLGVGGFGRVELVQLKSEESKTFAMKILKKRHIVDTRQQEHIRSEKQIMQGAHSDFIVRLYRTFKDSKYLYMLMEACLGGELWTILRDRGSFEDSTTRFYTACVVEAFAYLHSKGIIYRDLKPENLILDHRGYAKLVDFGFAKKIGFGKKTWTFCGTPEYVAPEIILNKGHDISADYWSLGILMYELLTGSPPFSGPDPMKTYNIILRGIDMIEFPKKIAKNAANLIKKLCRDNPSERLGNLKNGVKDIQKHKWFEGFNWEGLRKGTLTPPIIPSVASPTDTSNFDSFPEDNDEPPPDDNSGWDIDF
The settings on record: at 0.1 µM.

Assay [5] deals with T3, cGMP-dependent protein kinase 1 (Homo sapiens). The settings on record: at 1 µM.
Assay [6] concerns the target T4, cGMP-dependent protein kinase 2 (Homo sapiens) (UniProt Q13237).
T4 sequence (whole entry): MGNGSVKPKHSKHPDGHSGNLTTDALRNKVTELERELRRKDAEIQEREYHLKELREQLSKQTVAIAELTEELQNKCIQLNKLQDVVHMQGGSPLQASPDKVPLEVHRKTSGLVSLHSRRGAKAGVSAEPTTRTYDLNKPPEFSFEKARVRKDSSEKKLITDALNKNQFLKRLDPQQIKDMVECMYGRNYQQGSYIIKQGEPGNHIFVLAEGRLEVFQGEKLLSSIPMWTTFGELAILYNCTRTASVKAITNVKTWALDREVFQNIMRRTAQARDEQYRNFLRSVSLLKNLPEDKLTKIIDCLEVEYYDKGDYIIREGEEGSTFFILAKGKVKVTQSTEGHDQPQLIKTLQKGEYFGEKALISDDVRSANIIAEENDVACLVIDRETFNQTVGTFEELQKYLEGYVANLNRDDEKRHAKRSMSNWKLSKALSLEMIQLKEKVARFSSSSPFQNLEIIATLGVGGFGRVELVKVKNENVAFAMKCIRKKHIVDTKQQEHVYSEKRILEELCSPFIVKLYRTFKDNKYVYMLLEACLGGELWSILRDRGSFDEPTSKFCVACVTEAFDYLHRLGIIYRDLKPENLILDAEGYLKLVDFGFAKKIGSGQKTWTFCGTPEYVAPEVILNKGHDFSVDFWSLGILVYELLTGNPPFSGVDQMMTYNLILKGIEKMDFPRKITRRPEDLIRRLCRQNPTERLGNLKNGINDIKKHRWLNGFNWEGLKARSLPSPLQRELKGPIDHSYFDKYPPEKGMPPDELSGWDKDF
The settings on record: at 0.1 µM.

Assay [7] deals with T4, cGMP-dependent protein kinase 2 (Homo sapiens). The settings on record: at 1 µM.
The target of assay [8] is T5, cAMP-dependent protein kinase catalytic subunit PRKX (Homo sapiens) (UniProt P51817).
T5 sequence (whole entry): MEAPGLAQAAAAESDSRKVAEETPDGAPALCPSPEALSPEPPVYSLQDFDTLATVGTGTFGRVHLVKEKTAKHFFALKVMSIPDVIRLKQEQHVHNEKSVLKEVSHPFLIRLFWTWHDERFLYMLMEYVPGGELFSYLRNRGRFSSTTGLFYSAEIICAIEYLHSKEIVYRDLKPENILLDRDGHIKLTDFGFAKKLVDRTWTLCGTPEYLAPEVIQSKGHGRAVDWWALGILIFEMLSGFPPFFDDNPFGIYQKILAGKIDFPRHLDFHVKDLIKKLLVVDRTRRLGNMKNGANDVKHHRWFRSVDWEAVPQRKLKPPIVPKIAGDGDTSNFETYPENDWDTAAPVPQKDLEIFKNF
The settings on record: at 0.1 µM.

Assay [9] deals with T5, cAMP-dependent protein kinase catalytic subunit PRKX (Homo sapiens). The settings on record: at 1 µM.
Assay [10] addresses Rho-associated protein kinase 1 (Homo sapiens) (UniProt Q13464). The settings on record: at 0.1 µM.

Chain of Rho-associated protein kinase 1 (Homo sapiens) (Q13464 2-1354 limits assumed): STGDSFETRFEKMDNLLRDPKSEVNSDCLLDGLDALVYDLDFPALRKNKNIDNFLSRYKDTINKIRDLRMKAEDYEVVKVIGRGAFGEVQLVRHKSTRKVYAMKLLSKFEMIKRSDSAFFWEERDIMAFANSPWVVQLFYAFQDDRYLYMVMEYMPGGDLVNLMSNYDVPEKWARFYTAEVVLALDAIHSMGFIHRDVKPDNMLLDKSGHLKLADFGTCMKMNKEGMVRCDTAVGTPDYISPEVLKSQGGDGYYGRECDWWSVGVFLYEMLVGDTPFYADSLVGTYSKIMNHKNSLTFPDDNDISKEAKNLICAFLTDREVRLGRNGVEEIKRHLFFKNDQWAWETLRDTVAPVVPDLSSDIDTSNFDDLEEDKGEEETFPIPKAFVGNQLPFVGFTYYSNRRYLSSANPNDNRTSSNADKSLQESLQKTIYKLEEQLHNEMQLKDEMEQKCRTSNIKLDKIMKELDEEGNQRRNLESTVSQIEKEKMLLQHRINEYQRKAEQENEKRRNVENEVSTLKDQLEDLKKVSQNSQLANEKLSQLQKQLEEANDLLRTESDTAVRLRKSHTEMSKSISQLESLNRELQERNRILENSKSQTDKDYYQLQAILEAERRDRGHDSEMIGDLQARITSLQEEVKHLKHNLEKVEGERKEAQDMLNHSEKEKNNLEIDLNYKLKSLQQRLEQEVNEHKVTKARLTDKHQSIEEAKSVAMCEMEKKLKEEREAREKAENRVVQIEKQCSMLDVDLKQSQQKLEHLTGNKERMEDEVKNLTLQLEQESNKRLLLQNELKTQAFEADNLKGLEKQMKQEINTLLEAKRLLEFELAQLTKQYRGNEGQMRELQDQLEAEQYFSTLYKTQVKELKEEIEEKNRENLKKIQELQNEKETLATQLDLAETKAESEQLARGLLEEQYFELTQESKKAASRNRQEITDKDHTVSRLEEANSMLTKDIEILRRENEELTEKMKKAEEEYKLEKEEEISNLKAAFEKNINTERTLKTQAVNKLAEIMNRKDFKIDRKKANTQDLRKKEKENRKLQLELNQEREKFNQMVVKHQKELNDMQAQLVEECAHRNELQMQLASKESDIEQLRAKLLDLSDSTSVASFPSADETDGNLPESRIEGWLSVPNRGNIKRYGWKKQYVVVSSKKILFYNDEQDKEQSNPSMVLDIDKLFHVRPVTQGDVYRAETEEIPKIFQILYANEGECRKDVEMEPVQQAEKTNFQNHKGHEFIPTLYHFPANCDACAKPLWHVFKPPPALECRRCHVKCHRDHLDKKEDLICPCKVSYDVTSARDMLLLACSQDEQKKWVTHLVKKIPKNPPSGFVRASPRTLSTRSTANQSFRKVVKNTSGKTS

On to `O=C(Nc1n[nH]c2nnc(-c3cccnc3)cc12)C1CC1`, for which the inhibition is 0.68% in [1]; -0.7% in assay [2]; 0.02% in [3]; -0.91% in assay [4]; 0.14% in assay [5]; 1.31% in assay [6]. The inhibition was 7.32% in [7], -0.34% in assay [8], -0.33% in assay [9] and -0.21% in [10].
Take `CCOc1ccc2c(-c3ccnc(Nc4cc(OC)cc(C(F)(F)F)c4)n3)cnn2n1`: the inhibition is 0.81% in assay [1]; -0.03% in assay [2]; 1.2% in assay [3]; 0.85% in assay [4]; 7.21% in assay [5]; 0.36% in assay [6]. Further, the inhibition is 2.15% in assay [7], 0.62% in assay [8], 0.2% in assay [9] and -0.28% in assay [10].
In the case of `CS(=O)(=O)Nc1ccc(-c2cc(-c3ccccc3)cc(C(N)=O)c2N)cc1`, the inhibition turned out to be 1.14% in assay [1]; 1.65% in assay [2]; 2.57% in assay [3]; 2.68% in [4]; 2.84% in assay [5]; 1.37% in assay [6]. Further, the inhibition in [7] was 2.4%; in [8] it was 1.16%; in assay [9] it was 1.26%; in [10], 1.5%.
As to `COc1cccc(-n2ncc3c(N/N=C/c4ccc(C(=O)NCCN(C)C)cc4)ncnc32)c1`, the inhibition in [1] was 6.33%; in assay [2] it was 2.63%; in assay [3], 4.71%; in assay [4], 2.79%; in [5] it was 1.97%; in assay [6] it was 4.28%. For the same molecule, the inhibition in assay [7] is 20.5%; in assay [8] it was 1.32%; in assay [9], 5.04%; in assay [10] it was 3.7%.
For the molecule `Cc1cc(O)cc(C)c1/C=C/c1cncc(C(=O)OC(C)(C)C)c1`, the inhibition was found to be 1.78% in assay [1]; 2.12% in assay [2]; 2.64% in [3]; 3.26% in [4]; 3.58% in assay [5]; 1.21% in assay [6]. Besides, the inhibition in assay [7] was 2.65%; in assay [8] it was 3.57%; in [9], 6.36%; in assay [10], 2.92%.
Turning to `c1ccc(-c2n[nH]cc2-c2ccnc(-c3ccc(OCCn4ccnc4)cc3)c2)nc1`, the inhibition came out at 64.3% in assay [1]; 7.07% in assay [2]; 47.7% in assay [3]; 0.59% in assay [4]; 4.08% in assay [5]; 1.04% in [6]. The inhibition was 2.63% in assay [7], 2.32% in [8], 7.66% in [9] and 4.13% in assay [10].
In the case of `NS(=O)(=O)c1ccc(N/N=C2\C(=O)Nc3cccc(CCc4ccncc4)c32)cc1`, the inhibition was 0.82% in [1]; 0.3% in [2]; 0.91% in [3]; 0.22% in assay [4]; -0.46% in [5]; -0.44% in assay [6]. The inhibition in assay [7] was -0.5%; in assay [8], 0.12%; in assay [9], 0.09%; in [10], 0.65%.
As to `OCCCNc1nccc(-c2c(-c3ccc(F)cc3)nn3cc(C(F)(F)F)ccc23)n1`, the inhibition in assay [1] is 16.9%; in assay [2], 4.73%; in assay [3], 33.9%; in [4], 1.52%; in assay [5] it was 4.78%; in assay [6], 2.03%. For the same molecule, the inhibition in assay [7] is 3.96%; in [8] it was 0.4%; in assay [9], -0.76%; in assay [10], 0.15%.
